Compound activity (PubChem BioAssay)
Pf apPOL inh: Pf-apPOL inhibitors, biochemical, fluorescence | Plasmodium falciparum apicoplast DNA polymerase (apPOL) | Recombinant Pf-apPOL, molecular beacon fluorescence, 1.5 h | inhibition, % at 10 µM | 210,000 compounds, 0.25% hits | AID 1794808, 2022
mHTT CaM bind: mutant huntingtin-calmodulin interaction inhibitors – biochemical, AlphaScreen, primary screen; AID 1671202, 2021; inhibition, % at 15 µM; 190,000 compounds, 3.6% hits; AlphaScreen His-mHTT/GST-CaM binding, luminescence; P42858;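 further: 0% = both proteins with DMSO and 100% = one protein alone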
Target sequence (P42858 whole entry, looked up, stated change not applied): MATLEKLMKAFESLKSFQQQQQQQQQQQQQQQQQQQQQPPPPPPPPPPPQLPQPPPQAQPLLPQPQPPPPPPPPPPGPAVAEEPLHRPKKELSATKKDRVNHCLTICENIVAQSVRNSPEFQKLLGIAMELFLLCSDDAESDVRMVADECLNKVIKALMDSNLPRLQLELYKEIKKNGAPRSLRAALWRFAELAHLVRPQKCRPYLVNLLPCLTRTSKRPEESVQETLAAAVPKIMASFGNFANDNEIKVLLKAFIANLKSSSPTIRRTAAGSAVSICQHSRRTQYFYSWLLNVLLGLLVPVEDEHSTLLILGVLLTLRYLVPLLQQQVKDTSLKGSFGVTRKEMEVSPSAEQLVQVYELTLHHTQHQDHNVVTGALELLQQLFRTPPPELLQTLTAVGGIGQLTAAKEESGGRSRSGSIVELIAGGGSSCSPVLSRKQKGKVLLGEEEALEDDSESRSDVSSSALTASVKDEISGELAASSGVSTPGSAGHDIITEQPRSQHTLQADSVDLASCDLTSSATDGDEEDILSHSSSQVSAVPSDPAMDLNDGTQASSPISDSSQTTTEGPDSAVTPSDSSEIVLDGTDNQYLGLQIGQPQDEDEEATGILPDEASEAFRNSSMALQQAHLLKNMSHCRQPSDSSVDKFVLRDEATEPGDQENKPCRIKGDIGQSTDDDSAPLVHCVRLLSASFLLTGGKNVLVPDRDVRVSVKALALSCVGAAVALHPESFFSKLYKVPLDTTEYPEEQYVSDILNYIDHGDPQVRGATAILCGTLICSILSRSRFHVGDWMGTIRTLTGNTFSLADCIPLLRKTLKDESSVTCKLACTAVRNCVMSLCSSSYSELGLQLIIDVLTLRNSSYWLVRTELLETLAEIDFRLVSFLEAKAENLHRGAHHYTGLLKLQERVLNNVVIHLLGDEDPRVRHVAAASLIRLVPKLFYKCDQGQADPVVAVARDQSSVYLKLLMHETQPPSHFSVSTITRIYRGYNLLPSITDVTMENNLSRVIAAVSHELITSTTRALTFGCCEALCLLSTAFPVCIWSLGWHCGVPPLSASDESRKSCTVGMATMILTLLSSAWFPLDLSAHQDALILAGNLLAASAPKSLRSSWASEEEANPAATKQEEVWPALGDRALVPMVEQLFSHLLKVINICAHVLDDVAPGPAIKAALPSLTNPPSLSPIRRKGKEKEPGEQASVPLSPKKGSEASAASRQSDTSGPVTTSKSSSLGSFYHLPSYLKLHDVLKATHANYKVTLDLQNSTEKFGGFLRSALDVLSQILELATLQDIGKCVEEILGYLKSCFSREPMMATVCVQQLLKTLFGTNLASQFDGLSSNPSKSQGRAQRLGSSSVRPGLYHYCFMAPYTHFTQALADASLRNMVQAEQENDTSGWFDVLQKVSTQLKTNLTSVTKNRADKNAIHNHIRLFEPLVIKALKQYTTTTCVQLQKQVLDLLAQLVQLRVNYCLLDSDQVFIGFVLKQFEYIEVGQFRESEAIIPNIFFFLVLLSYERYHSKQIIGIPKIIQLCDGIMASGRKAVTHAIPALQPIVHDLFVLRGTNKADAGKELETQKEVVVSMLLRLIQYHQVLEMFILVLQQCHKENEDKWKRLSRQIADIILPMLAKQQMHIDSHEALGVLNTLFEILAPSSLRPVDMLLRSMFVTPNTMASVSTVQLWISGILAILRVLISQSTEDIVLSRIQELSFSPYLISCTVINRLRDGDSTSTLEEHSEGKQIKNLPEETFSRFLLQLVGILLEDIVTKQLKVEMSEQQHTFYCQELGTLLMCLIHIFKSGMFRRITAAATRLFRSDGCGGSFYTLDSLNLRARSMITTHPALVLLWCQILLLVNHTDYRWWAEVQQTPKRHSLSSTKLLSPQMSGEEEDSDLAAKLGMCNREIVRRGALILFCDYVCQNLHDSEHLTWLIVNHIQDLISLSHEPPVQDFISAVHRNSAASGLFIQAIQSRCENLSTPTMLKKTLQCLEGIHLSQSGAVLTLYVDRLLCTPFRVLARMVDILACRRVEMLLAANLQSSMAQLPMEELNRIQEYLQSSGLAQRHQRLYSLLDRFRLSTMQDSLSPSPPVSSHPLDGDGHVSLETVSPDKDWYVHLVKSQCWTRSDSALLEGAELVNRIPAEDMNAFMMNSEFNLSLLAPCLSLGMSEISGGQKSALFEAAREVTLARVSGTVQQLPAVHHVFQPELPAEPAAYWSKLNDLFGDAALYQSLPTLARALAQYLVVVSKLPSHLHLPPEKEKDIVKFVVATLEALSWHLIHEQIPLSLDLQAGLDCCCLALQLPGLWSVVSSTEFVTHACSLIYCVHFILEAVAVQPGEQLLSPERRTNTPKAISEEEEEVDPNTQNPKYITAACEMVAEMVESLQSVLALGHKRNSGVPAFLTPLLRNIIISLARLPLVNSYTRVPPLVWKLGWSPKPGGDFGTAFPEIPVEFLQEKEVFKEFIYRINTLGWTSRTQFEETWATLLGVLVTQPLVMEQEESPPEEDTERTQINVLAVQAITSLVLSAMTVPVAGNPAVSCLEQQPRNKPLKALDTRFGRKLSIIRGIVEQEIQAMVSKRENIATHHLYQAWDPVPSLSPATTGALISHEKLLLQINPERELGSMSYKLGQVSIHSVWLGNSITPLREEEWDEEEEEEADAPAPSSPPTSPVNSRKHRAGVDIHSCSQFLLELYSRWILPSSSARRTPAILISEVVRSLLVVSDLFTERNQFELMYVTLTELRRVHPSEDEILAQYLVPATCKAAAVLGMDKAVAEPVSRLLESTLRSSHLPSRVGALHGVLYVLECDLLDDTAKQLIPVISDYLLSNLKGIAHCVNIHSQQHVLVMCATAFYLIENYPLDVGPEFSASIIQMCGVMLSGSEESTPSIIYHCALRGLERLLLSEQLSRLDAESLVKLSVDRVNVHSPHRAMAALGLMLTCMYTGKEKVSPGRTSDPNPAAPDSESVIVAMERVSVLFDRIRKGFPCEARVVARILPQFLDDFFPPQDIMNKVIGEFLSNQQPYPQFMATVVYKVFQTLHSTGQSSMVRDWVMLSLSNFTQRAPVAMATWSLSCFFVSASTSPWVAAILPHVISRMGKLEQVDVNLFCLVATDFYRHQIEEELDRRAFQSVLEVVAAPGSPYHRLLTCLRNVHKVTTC
An asterisk follows results filed as active; i = inactive; . = no result given. Only some compounds are listed: those with a hit (about 3.5% of all), similar ones and a draw of the others. No stated cut-off is given here; in the data, active means inhibition above about 50%; inactive means the rest.

SMILES | Pf apPOL inh | mHTT CaM bind
O=C(Cc1c[nH]c2ncccc12)NCc1ccc(C(F)(F)F)cc1 | 85.9* | -9.5
COc1ccc(-n2nc(C(=O)Nc3ccc(C)cc3Br)c3ccccc3c2=O)cc1 | -5.1 | -10.0
CCCn1ccc2oc(C)c(C(=O)N3CCN(c4cccc(C)c4)CC3)c2c1=O | -0.2 | 66.8*
COCOCCn1cc(CN2CCS(=O)(=O)N(Cc3ccc(-c4ccc(Cl)cc4)cc3)C(CC(C)C)C2=O)nn1 (stereo not drawn) | -23.1 | 53.5*
O=C(c1ccc(Cl)cc1)N1N=C(c2ccccc2)CC1(O)C(F)(F)F (stereo not drawn) | -10.4 | 54.0*
O=[N+]([O-])c1cc2c(cc1CNc1ccc3c(c1)CCC3)OCO2 | -6.9 | 80.9*
COc1cc(NC(=O)C2CC(=O)NC(=N)S2)c(OC)cc1Cl (stereo not drawn) | -3.7 | 3.0
COc1cccc(NC2=C(N(C)C)C(=O)c3ccccc3C2=O)c1 | 0.9 | 57.6*
CN(CC(=O)NC1CCCC1)S(=O)(=O)c1ccc2[nH]c3c(c2c1)CCCC3 | -5.6 | 17.8
Cc1cc(C)c(C(=O)NCCc2ccccc2)c(C)c1 | 2.2 | -8.1
COc1ccccc1-c1noc(C2CCCN2C(=O)COc2ccc(F)cc2)n1 (stereo not drawn) | -1.9 | -1.4
CCSc1ccccc1C(=O)Oc1coc(CSc2nccn2C)cc1=O | 0.1 | 3.0
COC(=O)Nc1ccccc1Oc1ccccc1 | -0.2 | -23.7
COc1ccc(-c2coc3c(CN(C)C)c(O)ccc3c2=O)cc1 | -7.1 | 2.6
CN(C)C(=O)c1cccc2c1NC(c1ccc(Br)cc1)C1CC=CC21 (stereo not drawn) | -37.9 | 64.2*
COc1cc(/C=C2/C(=O)N(c3ccccc3)N=C2C)cc(OC)c1O | -5.4 | 52.0*
O=C1C(=O)N(Cc2ccc([N+](=O)[O-])cc2)c2ccc(Br)cc21 | 0.9 | 40.0
COC(=O)c1ccc(-c2csc(NC(=O)Nc3ccc4c(c3)OCO4)n2)cc1 | -6.7 | -5.5
Fc1ccc(Nc2ncc3c(n2)CCN(Cc2ccccc2)C3)c(F)c1 | -7.1 | -4.2
CN(C)C(=O)CCN1C(=O)CSC1c1ccccc1Cl (stereo not drawn) | 0.6 | -7.7
Fc1ccc(C2Nc3ccccc3C3C=CCC32)cc1 (stereo not drawn) | 15.9 | 87.0*
O=C(Nc1ccc(-c2cn3ccccc3n2)cc1)c1ccc2c(c1)OCO2 | 1.9 | 4.0
O=C(Nc1cccnc1)c1ccc([N+](=O)[O-])o1 | 6.3 | -3.9
O=[N+]([O-])c1cc2c(cc1CN1CCN(c3cccc(Cl)c3)CC1)OCO2 | -2.2 | 77.0*
O=C(CCc1csc(NC(=O)c2ccccc2)n1)Nc1ccc(OC(F)(F)F)cc1 | 1.2 | -4.8
SMILES | Pf apPOL inh | mHTT CaM bind
NS(=O)(=O)c1ccc(C(=O)Nc2ccc(Nc3ccc(-n4cccn4)nn3)cc2)cc1 | -7.6 | 95.3*
CCN(CC)c1ccc(N=Cc2ccc(O)cc2)cc1 | -8.1 | 86.0*
O=C(Nc1cccn2c(C3CCC3)nnc12)c1ccc(Cl)s1 | -2.3 | -4.3
CCCn1c(-c2ccc(Cl)cc2)cn2c3c(=O)n(C)c(=O)n(C)c3nc12 | 33.3 | 3.0
O=C1C(Nc2ccc(F)c(F)c2)=C(N2CCOCC2)C(=O)c2ccccc21 | -10.3 | 32.2
CCOc1cccc2nnc(NC(=O)c3ccc(C(F)(F)F)cc3)n12 | 2.2 | 8.9
Cc1ccc(Oc2nccnc2N2CCCC(C(=O)NCc3ccccc3F)C2)cc1 (stereo not drawn) | -7.0 | -8.0
Cc1ccc(C(=O)N2CCC(CCNS(=O)(=O)c3c(C)cc(C)cc3C)CC2)cc1 | 2.2 | 44.8
CC(C)CNC(=O)c1cnc2n(c1=O)CCS2 | -2.1 | 1.0
O=C(Nc1nnc(C2CC(=O)N(c3ccccc3)C2)o1)C1=COCCO1 (stereo not drawn) | -8.0 | 24.5
O=C(Nc1cccc(-c2ccc(N3CCOCC3)nn2)c1)c1cc(-c2ccco2)on1 | 41.7 | 55.3*
Nc1cc(C2CCN(C(=O)NCC3CCCO3)CC2)no1 (stereo not drawn) | -0.1 | 4.1
O=C(O)CCC(=O)N1N=C(c2ccc([N+](=O)[O-])cc2)CC1c1ccc(Br)cc1 (stereo not drawn) | 0.1 | 21.0
COc1cccc(C2C=C(c3ccc(F)cc3)Nc3ncnn32)c1OC(F)F (stereo not drawn) | -4.9 | 73.0*
Cc1ccc(Cl)cc1NC(=O)Nc1nnc2ccccn12 | 1.3 | -9.9
CCC(=O)N1CCc2sc(S(=O)(=O)Nc3cccc(Cl)c3)cc2C1 | -1.5 | 3.9
O=C(O)c1cccc2c1NC(c1ccccc1Br)C1CC=CC21 (stereo not drawn) | 5.2 | 48.0
Cc1ccc(C(c2ccc(C)o2)c2cc([N+](=O)[O-])cc(Br)c2O)o1 | -4.0 | 64.7*
COc1ccc(N2CCN(C(=O)c3ccccc3Cl)C(C)C2=O)cc1OC (stereo not drawn) | 3.8 | -5.0
CCc1nnc(NC(=O)c2c(OC)cccc2OC)s1 | 2.6 | 1.4
CN1c2ccccc2C(C)(C)C12C=Cc1cc([N+](=O)[O-])ccc1O2 (stereo not drawn) | -5.8 | -4.0
CCOc1cc(Nc2ccc(NC(=O)c3ccco3)cc2)nc(C)n1 | -10.3 | 4.4
COc1ccccc1C(=O)Nc1cccc(-c2nc3ncccc3o2)c1 | 2.7 | 58.0*
Cc1ccccc1NC(=O)C1CC(=O)N(c2ccc3c(c2)CCN3C(=O)C2CCC2)C1 (stereo not drawn) | -2.2 | 8.5
CCCNC(=O)C(=O)NCC1COC2(CCCCC2)O1 (stereo not drawn) | -5.2 | -2.5
SMILES | Pf apPOL inh | mHTT CaM bind
CCn1cc(C=C2C(=O)OC(C)(C(C)(C)C)OC2=O)c2ccccc21 (stereo not drawn) | 0.6 | 10.0
O=C(c1c[nH]c2ccccc12)N1CCC2(CC1)NC(=O)N(Cc1cccc(Cl)c1)C2=O | -0.7 | 100.1*
C=C(C)COc1ccc2c(=O)c(Oc3ccccc3OCC)c(C)oc2c1 | -7.9 | -14.2
CN1c2cc(C(=O)N3CCc4ccccc4C3)ccc2C(=O)N2CCCCC21 (stereo not drawn) | -3.7 | 93.3*
O=C1/C(=C/c2cccnc2)CC/C1=C\c1cccnc1 | 0.7 | 4.0
COc1ccc(CCN2COc3ccc4c5c(oc4c3C2)C(=O)c2ccccc2C5=O)cc1OC | -3.3 | 43.5
COc1ccc([N+](=O)[O-])cc1C1Oc2ccccc2C2CC(c3cccs3)=NN21 (stereo not drawn) | -0.4 | 28.0
O=C(Nc1ccccc1Cl)c1cnc(-c2ccc(F)cc2)nc1-c1ccncc1 | 2.0 | -1.7
N#COc1ccc(Nc2ccc(OC#N)cc2)cc1 | 5.3 | 95.1*
COc1cccc(Nc2ncc3c(n2)CCN(Cc2ccc(N(C)C)cc2)C3)c1 | -4.0 | 73.0*
O=C(Nc1ccccc1Br)c1ccc(F)cc1 | -0.4 | -6.5
COC(=O)CCN1C(=O)C(=Cc2ccc(O)c(OC)c2)SC1=S | -17.5 | 21.3
COc1ccc(C(=O)N2CCN=C2N2CCN(c3cccc(Cl)c3)CC2)cc1 | -0.5 | 85.0*
Cc1ccnc(NC(c2ccc3c(c2)OCO3)c2ccc3cccnc3c2O)c1 (stereo not drawn) | 1.2 | 99.0*
Oc1ccc(/C=N\Nc2nncn2/N=C\c2ccc(O)c(O)c2)cc1O | . | i
Cc1cccc(C2=NN(c3ccccc3)[C@H](CO)[C@H]2c2ccccc2)c1 | -3.4 | 87.3*
